Hits are enriched below; roughly 3.7% of the tested compounds scored in any of these assays.
Nrf2 ARE act – Nrf2 pathway activation; AREc32 ARE-luciferase reporter (MCF7-derived line), luminescence, 24 h; Potency, µM (highest dose often 46.1 µM), for inactives: top-dose activation, hits mostly activators; 0.31% of 410,000 active; AID 624171; note: % of control where 0% means no effect; nearly all actives have a fitted effect of over 65% in size
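Quantitative high-throughput format: AREc32 reporter cells, 1000 per well, received compound by pin transfer and were incubated 24 hr at 37 deg C, 5% CO2, before Steady-Glo luminescence detection.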
ELG1 DNA repair – blocks ELG1-dependent DNA repair in HEK293T cells | HEK293T ELG1-luciferase reporter, luminescence, 16 h; DNA damage induced by 5-fluorouridine | Potency, µM (highest dose often 46.1 µM), for the others: at the highest dose activity change, negative = inhibition, usual class: inhibitors | 2.3% of 330,000 active | AID 504467; note: % is set by controls: 0 for no effect and ±100 for the full control effect; nearly all actives have a fitted effect of over 55% in size
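In this reporter screen, reduction of luminescence relative to DMSO vehicle indicated activity. Compounds and 5-fluorouridine were added together to 2,000 cells per well, incubated for 16 hr at 37 °C, then developed with ONE-Glo.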
A549 tox – kills or reduces viability of A549 cells in Nrf2 counter-screen; A549 ARE-Fluc cells, CellTiter-Fluor viability, 18-24 h; Potency, µM (highest dose often 46 µM), without a hit: at the top dose activity change, negative = cytotoxicity, most hits filed as inhibitors; 0.16% of 390,000 active; AID 504648; note: % is set by controls: 0 for no effect and ±100 for the full control effect
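A549 ARE_Fluc cells in 5% FBS OPTI-MEM were exposed to compounds in concentration-response for 18-24 h at 37 deg C. Viability was read by CellTiter-Fluor fluorescence (Ex 405/Em 525) after 30 min, before the luciferase read.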
Nrf2 inh – inhibitors of Nrf2 signaling | A549 ARE-Fluc reporter, luciferase luminescence, 18-24 h | Potency, µM (doses to about 46 µM), for the others: at the top dose activity change, negative = inhibition, actives largely listed as inhibitors | 2.1% of 360,000 active | AID 504444; note: % is set by controls: 0 for no effect and ±100 for the full control effect; nearly all actives have a fitted effect of over 60% in size
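Quantitative HTS in A549 cells stably bearing an antioxidant response element-firefly luciferase construct. Inhibition of Nrf2-driven transcription was scored by luminescence after 18-24 h of compound exposure at 37 °C.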
The depositor's hits bear a star. Calls come from the whole dose curve; as a rule, active = well fitted curve in the direction sought with a large enough effect; inconclusive = small, poorly fitted or top-dose-only effect, or another doubt; inactive = no such curve, though single readings can be large; an effect the other way counts as inactive or inconclusive. Potency is the fitted concentration of half-maximal effect.

What do the screens show for `Cc1ccc(CNC(=O)C(=O)NCC2CCCN2S(=O)(=O)c2cccs2)cc1` (stereo not drawn)?
Nrf2 ARE act: 3%; ELG1 DNA repair: -17%; A549 tox: 2%; Nrf2 inh: 12%

How did Cc1cc(S(=O)(=O)Nc2cc(C)c(O)c(C)c2)c(C)s1 do in these assays?
Nrf2 ARE act: inconclusive; ELG1 DNA repair: 4%; A549 tox: -6%; Nrf2 inh: 10µM*

What do the screens show for `Cc1ccc(NS(=O)(=O)c2ccc3c(c2)CCN(C(=O)C(F)(F)F)C3)cc1C`?
A549 tox: 2%; Nrf2 inh: inconclusive

What do the screens show for `CCCCc1c(-c2ccccc2OC)ncn1CCc1ccccc1Cl`?
Nrf2 ARE act: 0%

How did CC[n+]1ccccc1/C=C/c1ccc(N(C)C)cc1 do in these assays?
Nrf2 ARE act: 2%; ELG1 DNA repair: inconclusive; A549 tox: 10µM*; Nrf2 inh: 5.8µM*

Results for CC(=O)Nc1cc(-c2cccc(F)c2)cn2c(-c3ccc(F)c(Cl)c3)cnc12 ?
Nrf2 ARE act: 10%

Results for CCOC(=O)c1ccc(NC(=O)COc2ccccc2CNCCc2ccccc2)cc1 ?
Nrf2 ARE act: -2%; ELG1 DNA repair: 26µM*; A549 tox: 0%; Nrf2 inh: 17%

How did COc1cc2c(C(=O)NC3CCCCCC3)cn(C)c(=O)c2cc1OC do in these assays?
Nrf2 ARE act: 0%; ELG1 DNA repair: 2%; A549 tox: 0%

How did COc1cc(C(=O)Nc2cccc(S(=O)(=O)N3CCCC3)c2)cc(OC)c1C do in these assays?
Nrf2 ARE act: 10%; ELG1 DNA repair: 29µM*; A549 tox: 0%; Nrf2 inh: -13%

How did COc1ccc(C2c3[nH]c4ccccc4c3CCN2C(=O)CCC2CCCC2)cc1 (stereo not drawn) do in these assays?
Nrf2 ARE act: 1%; A549 tox: -9%

How did COc1ccc(S(=O)(=O)N2CCN(C(=O)c3ccco3)CC2)cc1C(C)(C)C do in these assays?
Nrf2 ARE act: 0%; ELG1 DNA repair: -5%; A549 tox: 7%; Nrf2 inh: inconclusive

How did O=C(Nc1ccc(OCc2ccccc2)cc1)c1cccnc1 do in these assays?
Nrf2 ARE act: 0%; ELG1 DNA repair: inconclusive; A549 tox: -2%; Nrf2 inh: 11%

Results for CCN(CC)c1cc(C)c2cc(NC(=O)c3ccc(Br)o3)ccc2n1 ?
Nrf2 ARE act: 0%; ELG1 DNA repair: inconclusive; A549 tox: inconclusive; Nrf2 inh: 12µM*

How did CCOC(=O)c1c(C)nc2sc3c(c2c1-c1ccc(OC)cc1)NC(c1ccccc1)NC3=O (stereo not drawn) do in these assays?
Nrf2 ARE act: 0%; ELG1 DNA repair: 16µM*; A549 tox: -1%; Nrf2 inh: -18%

How did C=CC[C@@H](CC(=O)N(CCO)Cc1ccccc1)C(=O)N[C@@H](COC(=O)[C@@H](CC=C)Cc1ccc(F)cc1)Cc1ccccc1 do in these assays?
Nrf2 ARE act: -5%; ELG1 DNA repair: inconclusive; A549 tox: inconclusive; Nrf2 inh: 23µM*

What do the screens show for `CCN1CCN(C(=O)c2cc(COc3ccc4ncccc4c3)on2)CC1`?
Nrf2 ARE act: 0%; ELG1 DNA repair: inconclusive; A549 tox: -12%; Nrf2 inh: 21µM*

What do the screens show for `Cc1ccc(Nc2c(-c3ccc(N(C)C)cc3)nc3ccccn23)cc1`?
Nrf2 ARE act: 4%; A549 tox: -13%; Nrf2 inh: -28%

Results for Cc1cc(OCC(=O)NCCc2c[nH]c3ccccc23)c2c(C)cc(=O)oc2c1 ?
Nrf2 ARE act: 5%; ELG1 DNA repair: inconclusive; A549 tox: -14%; Nrf2 inh: inconclusive

What do the screens show for `CCOc1ccccc1CNC(=O)c1ccc2nc(Cc3ccc(OC)cc3)oc2c1`?
Nrf2 ARE act: 6%; A549 tox: 4%

How did O=C(CCCCCn1c(=O)[nH]c2ccccc2c1=O)NCCCN1CCN(c2ccccc2F)CC1 do in these assays?
Nrf2 ARE act: 3%; ELG1 DNA repair: 23µM*; A549 tox: -9%; Nrf2 inh: inconclusive

Results for CCN(CC)C(=O)Oc1ccc(Br)cc1C(=O)Nc1ccc(F)cc1F ?
Nrf2 ARE act: 1%; ELG1 DNA repair: -22%; A549 tox: 4%; Nrf2 inh: -7%

How did COc1ccc(CCNc2ncnc3c2c(C)c(C)n3CCO)cc1OC do in these assays?
Nrf2 ARE act: 5%; ELG1 DNA repair: 23µM*; A549 tox: 1%; Nrf2 inh: inconclusive

What do the screens show for `CCOC(=O)N1CCN(S(=O)(=O)c2ccc(C(=O)NNc3nc4c(C)cc(C)cc4s3)cc2)CC1`?
Nrf2 ARE act: 3%; ELG1 DNA repair: inconclusive; A549 tox: -13%; Nrf2 inh: inconclusive

Results for CCOC(=O)N1CCN(S(=O)(=O)c2ccc(C)cc2)C1c1ccccc1 (stereo not drawn) ?
Nrf2 ARE act: 0%; ELG1 DNA repair: 26µM*; A549 tox: 3%; Nrf2 inh: 15%

Results for COC(=O)c1ccc(NC(=O)CSc2n[nH]c(CC(C)C)n2)cc1 ?
Nrf2 ARE act: 3%; A549 tox: 3%; Nrf2 inh: 9%

What do the screens show for `Cc1ccnc2nc(C(=O)OCC(=O)c3c[nH]c4ccccc34)nn12`?
Nrf2 ARE act: 2%; ELG1 DNA repair: -6%; A549 tox: 0%; Nrf2 inh: 14%

How did COc1cc(NC(=O)C2=C(N3CCOCC3)/C(=C/c3ccc(Cl)cc3)CC2)cc(OC)c1OC do in these assays?
Nrf2 ARE act: 0%; ELG1 DNA repair: 16µM*; A549 tox: 0%; Nrf2 inh: -11%

How did CCCCCn1c(NCc2ccccc2OC)nc2ccccc21 do in these assays?
Nrf2 ARE act: 7%; A549 tox: inconclusive; Nrf2 inh: inconclusive

Results for Cc1ccc(-n2c3c(c(=O)[nH]c2=O)C(NC(=O)c2ccccc2F)(C(F)(F)F)C(=O)N3)cc1C (stereo not drawn) ?
Nrf2 ARE act: -2%; A549 tox: -2%; Nrf2 inh: -2%

Results for COc1ccc(OC)c(C(c2nnnn2Cc2ccco2)N2CCN(C)CC2)c1 (stereo not drawn) ?
Nrf2 ARE act: 0%; ELG1 DNA repair: 4%; A549 tox: 3%; Nrf2 inh: 5%

What do the screens show for `Cc1ccc(CN(c2ccc(C(=O)N3CCc4ccccc4C3)cc2)S(C)(=O)=O)cc1`?
Nrf2 ARE act: 0%; ELG1 DNA repair: 16µM*; A549 tox: -16%

How did CCc1cc[n+](C2=C([O-])c3ccccc3C(=O)/C2=N\S(=O)(=O)c2cccs2)cc1 do in these assays?
Nrf2 ARE act: -2%; ELG1 DNA repair: 16µM*; A549 tox: inconclusive; Nrf2 inh: 18µM*

What do the screens show for `Cc1ccc(NC(=O)c2ccc(=O)[nH]n2)cc1S(=O)(=O)Nc1ccc(SC(F)F)cc1`?
Nrf2 ARE act: 4%; ELG1 DNA repair: inconclusive; A549 tox: -11%; Nrf2 inh: 21µM*

Assay outcomes (PubChem)
